This is a sample that favours compounds with a hit; in the whole collection about 4.7% have one here.
LMP1 NFkB inh: inhibitors of Epstein-Barr LMP1-induced NF-kappaB reporter. LMP1-induced NF-kappaB luciferase reporter cells, luminescence. inhibition, % at 12.5 µM. hit rate 0.69% among 350,000; in the data active = inhibition above about 41%;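 also: 0% = neutral control wells and 100% = reference inhibitor control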
HSF1 activator: increases HSF-1 driven luciferase reporter signal; NIH3T3-HGL HSF-1 luciferase reporter, MG132, 8 h; 100% = twice DMSO control signal; activation, % at 9 µM; hit rate 1.7% among 300,000; AID 504408;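 active = mean replicate activation of at least 50% with a set share of replicates each reaching 50%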;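 also: 0% = median of the neutral control wells and 100% = twice that signal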
TWEAK-Fn14 inh: inhibitors of TWEAK-Fn14 interaction signaling | TWEAK-stimulated Fn14 reporter cells, luciferase luminescence, 8 h | inhibition, % at 10 µM | hit rate 2% among 360,000; in the data active = inhibition above about 50%
HSF1 inh: HSF1 inhibition | hit rate 0.77% among 300,000 | NIH3T3-HGL HSE-luciferase, MG132-induced, luminescence 8 h; hits give low values | AID 2098 | activity change, negative = inhibition, % at 7.5 µM (by protocol);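 active = more than half of replicate wells show activity change below -50%, luminescence cut by over half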;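 also: luciferase reports HSF-1 transcriptional activity via heat shock element; 0% = median of DMSO wells and -100% = zero luminescence signal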
HSP90 refold inh: inhibitors of HSP90 luciferase refolding in rabbit reticulocyte lysate. luciferase refolding luminescence, 3 h. inhibition, % at 5.6 µM. AID 1789. hit rate 0.91% among 290,000;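 active = inhibition above the screen-wide mean plus 3 SD, computed separately per campaign, cut at about 16% in these data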;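 also: 0% = DMSO wells and 100% = 60 µM geldanamycin wells; inhibitors lower the luminescence because luciferase stays unfolded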
TROY signal inh: blocks TROY-dependent signaling in reporter cells. Q293 LMP1-TROYcd NF-kB luciferase reporter, 4 h. hit rate 0.98% among 360,000. inhibition, % at 10 µM;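 active = compounds whose plate-normalised and pattern-corrected inhibition of the luciferase reporter signal at the single screening dose is 50% or more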
Numbers without * were called inactive; · = not tested or not shown.

SMILES	LMP1 NFkB inh	HSF1 activator	TWEAK-Fn14 inh	HSF1 inh	HSP90 refold inh	TROY signal inh
CCCN(CC(=O)Nc1ccc(F)c(F)c1F)C(=O)Cc1ccc(OC)c(S(=O)(=O)N2CCOCC2)c1	-0.9	·	-7.6	·	·	-6.5
CCCSc1nnc(CSc2nc3ccccc3s2)n1-c1ccccc1	7.6	5.6	18.1	1.4	-2.3	53.1*
COc1ccc(-n2cnc3c(cnn3CCC#N)c2=N)cc1	84.7*	17.8	-12.4	-0.1	-0.2	8.2
CCCS(=O)(=O)NC(=O)C1(C)CCCN(C(=O)/C=C/c2ccccc2)C1 (stereo not given)	·	·	13.4	·	·	13.0
CCCCOc1ccc(N=Cc2ccc[nH]2)cc1	-5.4	-73.3	66.6*	-68.0*	-5.2	72.7*
COc1ccc(C(O)c2nc(-c3ccccc3C)cs2)cc1 (stereo not given)	·	·	13.7	·	·	-33.2
COc1cccc(-c2cnc3c(NC(C)=O)cc(-c4cccc(C(=O)NCCO)c4)cn23)c1	·	·	-0.4	·	·	-3.3
CCCCC(=O)N(C)c1c(CC)nc2c(OCc3ccccc3C)cccn12	·	·	-10.0	·	·	-15.4
CCN1CC(CN(C)Cc2nc(-c3ccc(OC)c4ccccc34)oc2C)CC1=O (stereo not given)	-5.8	1.9	4.9	-4.9	3.4	-8.1
Cc1ccc(C(=O)Nn2c(N)c(S(=O)(=O)c3ccc(C)cc3)c3nc4ccccc4nc32)cc1	-3.0	8.7	22.9	2.8	5.7	7.0
Cc1ccc2cc(CN(Cc3ccco3)C(=S)NCC3CCCO3)c(=O)[nH]c2c1C (stereo not given)	-6.6	43.3	6.6	27.2	-2.4	-5.5
N#Cc1nc(-c2cccc3ccccc23)oc1NCCN1CCCCC1	-13.9	70.2*	-48.8	55.2	-1.6	-12.9
COc1ccc(OC)c(CNc2ccc3c(c2)CCC3)c1	1.1	-41.4	60.5*	-26.1	1.1	50.6*
Cc1nc(NCCc2ccc(F)cc2)c(C#N)c(C)c1[N+](=O)[O-]	-3.8	51.5*	3.7	20.4	-1.0	9.8
CCOCCCNC(=O)C(NC(=O)CNC(C)=O)c1ccc(C)cc1 (stereo not given)	-12.1	0.1	73.1*	8.1	-1.5	-10.1
COc1ccc(Nc2c(-c3ccc(F)cc3)nc3nc(C)cc(C)n23)cc1	·	·	-71.2	·	·	-82.9
CC1(C(=O)Nc2cccc(C#N)c2)CCN1C(=O)Cc1ccc(-c2ccccc2)cc1 (stereo not given)	·	·	57.0*	·	·	22.8
COc1cc(NC(=O)Nc2nnc([C@H]3C[C@H](O)[C@@H](CO)O3)s2)cc(OC)c1OC	·	·	3.2	·	·	-19.0
CCOC(=O)C(NCc1ccco1)(NC(=O)c1ccccc1)C(F)(F)F (stereo not given)	2.7	-6.2	87.3*	-0.3	0.0	13.8
CCOC(=O)/C=C/C(=O)Nc1ccc(S(=O)(=O)Nc2c(C)cc(C)cc2C)cc1	-11.9	9.5	27.0	8.9	-2.5	50.3*
O=C(Nc1ccc(N2CCCCC2)cc1)c1ccccc1	1.6	20.2	20.7	14.6	27.6*	18.3
Cc1ccc(NC(=O)CN2C(=O)NC3(CCc4ccccc43)C2=O)cc1S(=O)(=O)N1CCCCC1 (stereo not given)	-6.6	28.7	1.8	14.7	·	5.0
CCOC(=O)C1(C)CCCN(C(=O)c2ccc3c(c2)CCO3)C1 (stereo not given)	·	·	18.1	·	·	-8.5
COc1ccc(NC(=O)CSc2nnc3n2CCCCC3)cc1OC	-14.0	·	0.9	·	·	0.9
CC1CCCN(C(=O)c2cccc(S(=O)(=O)NCc3ccccc3)c2)C1 (stereo not given)	12.0	·	-8.4	·	·	10.8
SMILES	LMP1 NFkB inh	HSF1 activator	TWEAK-Fn14 inh	HSF1 inh	HSP90 refold inh	TROY signal inh
CC(=Nc1ccccc1)C1=C(O)CC(C)(C)CC1=O	-1.9	14.3	7.9	-1.0	-2.3	9.1
COCCCNc1ncnc2ccc(C)cc12	-2.3	-27.1	39.3	-2.6	-1.3	54.9*
CCCCNC(=O)c1ccc2nc(CC)c(N(C)Cc3cccs3)n2c1	·	·	-26.2	·	·	-1.7
CCc1ccc(NC(=O)Cn2nc(C(F)(F)F)c3c2CCC3)cc1	1.3	20.8	-3.8	4.6	-0.1	10.1
CC(=O)c1c[nH]c(C(=O)Nc2ccc(N3CCCCCC3)cc2)c1	7.1	·	69.0*	·	·	22.3
Cc1ccc(C(=O)Nc2cccc(C(F)(F)F)c2)cc1Nc1ncnc2nc[nH]c12	44.3*	-49.3	2.2	-41.5	·	27.7
COc1cc(OC)cc(C(=O)N[C@H](C(=O)OCC(=O)c2ccc3c(c2)NC(=O)CO3)C(C)C)c1	-22.0	11.9	-8.0	-0.8	3.8	8.6
CCC(C(=O)N1CCN(Cc2ccc3c(c2)OCO3)CC1)n1nnc2ccccc2c1=O (stereo not given)	8.9	·	13.9	·	·	-16.1
O=C(O)CCc1c(C(=O)O)[nH]c2ccccc12	5.9	-14.5	68.9*	-4.3	1.0	·
O=C(NC(NCc1cccnc1)C(Cl)(Cl)Cl)c1cccc2ccccc12 (stereo not given)	-5.8	0.6	65.4*	2.3	-2.6	-7.3
CCOC(=O)Nc1ccc([N+](=O)[O-])cc1OC	0.5	0.2	-11.1	-8.2	15.9	-7.3
Cc1ccc2nc(NNC(=O)c3ccc(S(=O)(=O)N4CCc5ccccc5C4)cc3)sc2c1	59.3*	-23.6	13.8	-26.3	11.8	-7.7
CCOC(=O)/C=C/C(=O)Nc1cc(S(=O)(=O)Nc2ccc(OC)cc2)ccc1N1CCOCC1	-20.8	·	56.4*	·	·	24.8
O=C(c1cc2c(s1)-c1ccccc1OC2)N1CCN(c2ccccc2)CC1	-1.8	-69.9	0.5	-63.6*	1.6	-4.1
O=C1c2ccccc2CN1CCNC(=S)NC1CCCCC1	49.4*	15.5	-18.1	1.1	-0.9	-20.9
O=C(Nc1ccc2oc(-c3ccncc3)nc2c1)c1ccccc1	3.5	-0.9	-5.6	4.0	-2.1	1.3
CCCCN(C=O)c1c(CC)nc2c(OCCOc3ccc(F)cc3)cccn12	·	·	63.4*	·	·	-0.1
CC1(C(=O)Nc2cnc3ccccc3c2)CCN1C(=O)C/C=C/c1ccccc1 (stereo not given)	·	·	-14.8	·	·	-3.7
Nc1nnc(SCC(=O)c2ccccc2)s1	-2.1	3.9	-58.1	-6.8	2.0	-23.6
CCOc1ccccc1OCCCC(=O)N1CCN(S(=O)(=O)c2ccc(Cl)cc2)CC1	70.0*	·	0.1	·	·	4.2
COc1ccc(/C=C/C(=O)NC(=S)NCc2ccccc2)cc1OC	-16.5	67.5*	-16.7	31.4	7.7	-20.2
Cc1oc(-c2cccc(Cl)c2)nc1CN(C)C1CCOC1 (stereo not given)	-24.8	21.3	-7.8	0.0	1.4	-13.9
COc1ccc(C(=O)/C=C/c2ccc(O)cc2)c(O)c1C/C=C(\C)CCC=C(C)C	-20.0	·	-2.0	·	·	-17.3
